# From PubChem BioAssay (NCI)
# “And” between values parts separate entries of the source, which are not always exact repeats. Identical values can stand only once. Compounds without any hit were thinned out: in the full panel of roughly 79,000, 15% have a hit. Some structures have more than one record in an assay (separate samples or runs), and their calls can disagree. The source made the active and inactive calls. No stated cut-off is given here; in the data, active means growth inhibition above about 70%; inactive means the rest.
# Assay: NCI Yeast Anticancer Drug Screen. Data for the mlh1 rad18 strain (AID 175)
# Settings: S. cerevisiae mlh1 rad18 strain growth inhibition; at 50.0 µM; stronger effect = higher value
# Method in brief: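 Yeast w/ defined DNA-repair lesions; compound exposure; growth vs vehicle controls → % inhibition.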
row,SMILES,growth inhibition
1,O=c1[nH]cnc2[nH]cc(CN3CCCCC3)c12,9.4% (inactive)
2,NCCBr,2.25% (inactive) and -0.05% (inactive)
3,CSc1ncc(COP(=S)(OCc2cnc(SC)nc2N)OCc2cnc(SC)nc2N)c(N)n1,23% (inactive)
4,O=[N+]([O-])c1ccc(O)c(Cl)c1,70.8% (active)
5,CCN(CC)CC(=O)c1ccc2c(ccc3ccccc32)c1,99.3% (active)
6,Cc1ccc([C@H]2N[C@@H]2c2ccccn2)cc1,19% (inactive)
7,CCC1(C2=CCCCC2)C(=O)NC(=S)NC1=O,25.5% (inactive) and 85% (active)
8,Cn1cnc(C(=N)[Se])c1N,67.7% (inactive)
9,CCOC(=O)NC(=S)[S][Sb]([S]C(=S)NC(=O)OCC)[S]c1nc2ccc(N=Nc3ccc(NS(=O)(=O)c4ccc(NC(=O)C(N5CC5)(N5CC5)N5CC5)cc4)cc3)cc2s1,99.2% (active)
10,COc1ccccc1/C=C(/C)[N+](=O)[O-],99.5% (active)
11,O=c1oc2ccccc2c(O)c1C(c1ccc(OCc2ccccc2)cc1)c1c(O)c2ccccc2oc1=O,50.9% (inactive)
12,COc1cc(N(CCCl)CCCl)ccc1C=Nc1cccc(Cl)c1,94.2% (active)
13,O=[N+]([O-])c1cc2c([N+](=O)[O-])cccc2o1,99.5% (active)
14,ClCCN(CCCl)c1ccc(C2N(Cc3ccc(N(CCCl)CCCl)cc3Cl)CCCN2Cc2ccc(N(CCCl)CCCl)cc2Cl)cc1,98.2% (active)
15,CCN(Cc1ccccc1)CC(O)c1ccc(Cl)c(Cl)c1 (centres undefined),3.6% (inactive)
16,FC1(F)C(Cl)=[C]([Hg][C]2=C(Cl)C(F)(F)C(F)(F)C(F)(F)C2(F)F)C(F)(F)C(F)(F)C1(F)F,50.6% (inactive)
17,CCn1c(O)c(C(=O)NC(C)c2ccc([N+](=O)[O-])cc2)c(=O)n(CC)c1=S (centres undefined),87% (active)
18,CC(=O)[O][Hg][c]1ccccc1N,91.7% (active)
19,CCC[CH2][Sn]1([CH2]CCC)[O]Cc2nc(C)ccc2[O]1,85.5% (active)
20,CCCCCCCCCCCCC(=O)[O][Hg][c]1ccccc1,99.5% (active)

row,SMILES,growth inhibition
1,CN(C)CC1CC2C3CC=C4CC(O)CCC4(C)C3CCC2(C)C1=O (centres undefined),92.5% (active)
2,CC(=O)O.CC(=O)[O-].CC(=O)[O-].[Co+3].[NH-]CC[NH-].[NH-]CC[NH-],4.05% (inactive)
3,Nc1nc(CCl)cs1,17.8% (inactive) and -17% (inactive)
4,CC1=CCC2(C)C3CCC4(C)C(O)CCC4C3CCC2(C)C1 (centres undefined),58.6% (inactive)
5,CC1CCC2(NC1)OC1CC3C4CC=C5CC(O)CCC5(C)C4CCC3(C)C1C2C (centres undefined),89% (active) and 98.8% (active)
6,CCN1CCC(O)(c2ccc(Cl)c(Cl)c2)C(C(=O)c2ccc(Cl)c(Cl)c2)C1 (centres undefined),99.6% (active)
7,O=C(c1ccccc1)c1c(CC(O)c2ccccn2)n(C(=O)c2ccccc2)c2ccccc12 (centres undefined),84% (active)
8,CC(O[Si](c1ccccc1)(c1ccccc1)C(C)(C)C)[C@H](NC(=O)OC(C)(C)C)C(=O)O (some centres undefined),92.9% (active)
9,CC(C)=CC1CC(C)C2(CCC3(C)CC4C(C(=O)CC4(C)O)/C(C=O)=C\CC32)O1 (centres undefined),93.7% (active)
10,CC(=O)O[C@H]1C[C@@H]2OC3C=C(C)CCC3(C)[C@@]1(C)[C@@]21CO1 (some centres undefined),92.8% (active) and 17.9% (inactive)
11,O=C1NC(=O)C([N+](=O)[O-])C(=O)N1,18.8% (inactive)
12,N#C[S-].[Nd+3].c1ccc(-c2ccccn2)nc1.c1ccc(-c2ccccn2)nc1.c1ccc(-c2ccccn2)nc1,92% (active)
13,CC(=O)Nc1ccccc1[As](O[As](c1ccccc1)c1ccccc1NC(C)=O)c1ccccc1 (centres undefined),99.5% (active)
14,Oc1cccc[c]1[Hg][Cl],99.5% (active)
15,Nc1nc(N)c(-c2ccc(Cl)c(Cl)c2)c(CCc2ccc(CNC(=O)Nc3ccc(S(=O)(=O)F)cc3)cc2)n1,84.7% (active)
16,C1CC[N-]CC1.CC(=N\O)/C(C)=N/O.CC(=N\O)/C(C)=N/O.OC1[CH-]CCCC1.[Co+2],30.9% (inactive)
17,CC(=O)OC1C2(CC3N4C(=O)C5(CO)SSC4(CC31O)C(=O)N5C)OC(C)C(C)(C)C2=O (centres undefined),91.2% (active)
18,C[C@H]1C/C=C/[C@H]2[C@@H]3O[C@]3(C)[C@@H](C)[C@H]3[C@H](Cc4ccccc4)NC(=O)[C@]32OC(=O)O/C=C/[C@@](C)(O)C1=O,81.8% (active)
19,C1CC[N-]CC1.[Cl][Au]([Cl])[Cl],96.8% (active)
